# Measurements from PubChem BioAssay (EPA / NIEHS).
# Inconclusive results are not listed. The source made the active and inactive calls. The calls were made as follows: active = hit-call score of the fitted dose curve at least 0.9, where 1 is the maximum; inconclusive = response in the unintended direction; inactive = score below 0.9.
# Experiment: Tanguay_ZF_120hpf_JAW_legacy: (Legacy) Oregon State University Tanguay Lab 120 Hour Post-fertilization zebrafish Assay for Jaw Malformation (AID 2283638);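 as to AC50: active means more embryos with jaw malformation than DMSO controls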
# Procedure: Tanguay_ZF_120hpf_legacy is a whole embryo, multiplexed endpoint assay using zebrafish larvae exposed for 120 hours post fertilization on a 96-well plate.Tanguay_ZF_120hpf_JAW_legacy is one of one assay component(s) measured or calculated from the Tanguay_ZF_120hpf_legacy assay. It is designed to make measurements of zebrafish development as detected with brightfield microscopy of developing zebrafish embryos.Data from the assay component Tanguay_ZF_120hpf_JAW_legacy was analyzed into 1 assay endpoints. This assay endpoint, Tanguay_ZF_120hpf_JAW_legacy, was analyzed in the positive analysis fitting direction relative to DMSO as the negative control and baseline of activity. Using a type of morphology reporter, gain-of-signal activity can be used to understand changes in developmentals as they relate to the whole embryo. To generalize the intended target to other relatable targets, this assay endpoint is annotated to the zebrafish development intended target family, where the subfamily is embryonic jaw development.
# Zebrafish husbandry: Tropical 5D wild-type adult zebrafish were housed in at an approximate density of 1000 per 100 gallon tank at the Sinnhuber Aquatic Research Laboratory, Oregon State University, Corvallis, OR. Each tank was kept at standard laboratory conditions of 28C on a 14-h light/10-h dark photoperiod in fish water consisting of reverse osmosis water supplemented with a commercially available salt (Instant Ocean). Spawning funnels were placed into the tanks the night prior, and embryos were collected and staged. To increase bioavailability, the chorion was enzymatically removed using pronase (63.6mg/ml, >/= 3.5U/mg, Sigma-Aldrich: P5147) at 4 hours post fertilization (hpf) using a custom automated dechorionator.Chemical exposures: Six hpf dechorionated embryos were placed 1 embryo per well in a 96-well plate prefilled with 90 ul of EM using automated embryo placement systems (AEPS). Ten microliters of each row of dilution plate 2 was added to 2 exposure plates. The final DMSO concentration used was 0.64% (vol/vol). Thirty-two embryos were also exposed to 5uM trimethyltin chloride (positive control). Plates were sealed to prevent evaporation and foil covered to reduce light exposure and kept in a 28C incubator. Embryos were statically exposed until 120 hpf. At 24 hpf, embryos were assessed for photomotor response using a custom photomotor response analysis tool (PRAT) and for developmental toxicity endpoints (MO24: mortality at 24 hpf, DP: developmental progression, SM: spontaneous movement, and NC: notochord distortion). At 120 hpf, locomotor activity was measured using Viewpoint Zebralab and assessed for 18 endpoints. Zebrafish acquisition and analysis program (ZAAP), a custom program designed to inventory, acquire, and manage zebrafish data, was used to collect developmental endpoints as either present or absent (i.e., binary responses were recorded). If mortality occurred for an embryo (at either 24 or 120 hpf), the non-mortality endpoints were not measured.
SMILES,AC50,outcome
c1ccc2cc3c(ccc4ccccc43)cc2c1,49.1 µM (active),
CCCOC(=O)c1ccc(O)cc1,10 µM (active),
COC(=O)CCCCC(=O)OC,,inactive
CC(C)(C)c1cc(C(C)(C)C)c(O)c(C(C)(C)C)c1,,inactive
COc1ccc([N+](=O)[O-])cc1N,,inactive
CCc1nn(C2CCCCC2)c2cc(C3(C#N)CCC(C(=O)O)CC3)ccc12 (stereo not given),0.332 µM (active),
O=c1c(-c2ccc(O)cc2)coc2cc(O)ccc12,,inactive
N#C[C@@H]1CC(F)(F)CN1C(=O)CNC1CC2CCC(C1)N2c1ncccn1 (stereo not given in full),,inactive
CCCOc1sc(C(=O)N2CCC(c3cc(CN)ccc3F)CC2)c(C)c1Br,,inactive
CCC(=C(c1ccc(O)cc1)c1ccc(OCCN(C)C)cc1)c1ccccc1,,inactive
CCCCCCCCCCCCN1CCCC1=O,46.6 µM (active),
CC[C@H](c1ccc(O)cc1)[C@@H](CC)c1ccc(O)cc1,,inactive
CC(=O)CC(C)(C)O,,inactive
Cc1oc(-c2ccccc2)nc1CCOc1ccc(C[C@H](Nc2ccccc2C(=O)c2ccccc2)C(=O)O)cc1,,inactive
CN1CCN(c2ccccc2/C=C2\SCCN(c3ccc(Cl)c(Cl)c3)C2=O)CC1,,inactive
COCC(C)OCC(C)O (stereo not given),,inactive
O=C(OCCOCCOC(=O)c1ccccc1)c1ccccc1,,inactive
NC(=O)N(O)[C@@H]1C=C[C@H](Oc2cccc(Oc3ccc(F)cc3)c2)C1,,inactive
Cc1cc(C)c(O)c(C)c1,,inactive
CC(C)(C)c1ccc(O)c(C(C)(C)C)c1,,inactive

SMILES,AC50,outcome
NC(=O)N1C(=O)C(C(=O)c2cc(Cl)cs2)c2cc(F)c(Cl)cc21 (stereo not given),,inactive
CC(C)(C)CC(C)(C)c1ccc(O)c(-n2nc3ccccc3n2)c1,,inactive
CCc1ccc(CCOc2ccc(CC3SC(=O)NC3=O)cc2)nc1 (stereo not given),,inactive
O=C(O)Cc1cc(I)c(Oc2cc(I)c(O)c(I)c2)c(I)c1,0.00848 µM (active),
OC1CCC(C2CCCCC2)CC1 (stereo not given),,inactive
CCCCCCCCC(=O)O,,inactive
CCCCC(CC)COC(=O)CCCCC(=O)OCc1ccccc1 (stereo not given),,inactive
C[C@@H]1C[C@H]2[C@@H]3CCC4=CC(=O)C=C[C@]4(C)[C@@]3(F)[C@@H](O)C[C@]2(C)[C@@]1(O)C(=O)COP(=O)(O)O,,inactive
OCCC(F)(F)C(F)(F)C(F)(F)C(F)(F)C(F)(F)C(F)(F)F,,inactive
C#C[C@]1(O)CC[C@H]2[C@@H]3CCC4=CC(=O)CC[C@@H]4[C@H]3CC[C@@]21C,,inactive
CC(C)CCCCCCOC(=O)CCCCC(=O)OCCCCCCC(C)C,,inactive
CCOC(=O)CC(O)(CC(=O)OCC)C(=O)OCC,,inactive
COCC(C)O (stereo not given),,inactive
CN1CCC[C@H]1c1cccnc1,,inactive
O=[N+]([O-])c1ccc(O)cc1,,inactive
O=C(O)c1ccccc1C(c1ccc(O)cc1)c1ccc(O)cc1,,inactive
CCCCOCCO,,inactive
c1ccc2c(c1)ccc1ccccc12,,inactive
ClC1=C(Cl)C(Cl)(Cl)C(Cl)=C1Cl,,inactive
CCCCCCCCCCCCCCCS(=O)(=O)Oc1ccccc1,,inactive
